Results as given in PubChem BioAssay AID686979 (National Center for Advancing Translational Sciences (NCATS), 2013).
Hit rate of the full screen: of about 420,000 compounds, about 50,000 (12%) were called active. Entries that show only a call come without a potency. About 26% were inconclusive and are not listed. Calls come from the whole dose curve; as a rule, active = well fitted inhibition curve with a large enough effect; inconclusive = small, poorly fitted or top-dose-only effect; inactive = flat fitted curve, though single readings scatter. The sample as a whole holds a higher share of actives than the screen did. Where a SMILES comes first, the peptide text is derived from it. Bridges are numbered along the chain shown (N, C = ends). [ ]: non-standard residue; d: D form. The star is where a group is joined. X4 = CC[C@H](C)CCCCC(=O)*; Dab = NCC[C@H](N)C(=O)O
Potency is the fitted concentration of half-maximal effect.

Assay: qHTS for Inhibitors of human tyrosyl-DNA phosphodiesterase 1 (TDP1): qHTS in cells in presence of CPT; note: nearly all actives have a fitted effect of over 55% in size
Conditions: chicken DT40 Tdp1-/-;hTDP1 cells + 20 nM CPT, ATP luminescence, 48 h; series mostly up to 46.2 µM
In short: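 Chicken DT40 Tdp1-/- cells stably complemented with human TDP1 were seeded at 400 cells/well in medium containing 20 nM camptothecin, exposed to pin-transferred compounds, and grown at 37 °C for at least 48 hr. Viability was read as ATP luminescence.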
With `COc1ccccc1-n1cnc2cc(C(=O)NCC3CCCO3)ccc21` (centres undefined) the Potency was “inactive”. With `COc1ccccc1NC(=S)N1CCN(C(c2ccccc2)c2ccccc2)CC1` the Potency was 16.4 µM (active). For `CC(Cc1ccccc1)C(=O)N(C)Cc1ccccc1` (centres undefined), the Potency was “inactive”. For `CC(NC(=O)CCc1cn(Cc2ccccc2Cl)c2ccccc12)c1ccccc1` (centres undefined), the Potency was 20.6 µM (active). For `COc1cccc(NC(=O)C(C)Oc2ccccc2)c1` (centres undefined), the Potency was “inactive”. With `COc1ccc(N2c3ccccc3CN(Cc3ccccc3)[C@@H](C)[C@H]2Cc2ccc(-c3ccccc3)cc2)cc1` the Potency was 23.1 µM (active). With `Cc1ccc2c(c1)C(O)(CC(=O)c1cccc(-n3cccc3)c1)C(=O)N2` (centres undefined) the Potency was “inactive”. In the case of `CCCCn1c(N)c(N(CC(C)C)C(=O)c2cccc(S(=O)(=O)N3CC(C)OC(C)C3)c2)c(=O)[nH]c1=O` (centres undefined), the Potency is reported as “inactive”. With `CC1=NNC(=O)C1Cc1c(Cl)cccc1Cl` (centres undefined) the Potency was “inactive”. With `O=C(c1ccccc1)N1CCN(c2cc(-c3ccccc3)nc3cc(-c4cccc(Cl)c4)nn23)CC1` the Potency was 23.1 µM (active). In the case of `CCCOc1ccc(C2c3c(oc4cc(C)c(C)cc4c3=O)C(=O)N2CCCN2CCOCC2)cc1` (centres undefined), the Potency is reported as “inactive”. With `CCN(CC(=O)Nc1ccc(OC)cc1)C(=O)c1ccc(=O)n(Cc2ccccc2)n1` the Potency was “inactive”. With `O=C(CNC(=O)c1cccnc1)N/N=C/c1cccnc1` the Potency was “inactive”. With `NC(=O)COC(=O)c1cc(S(=O)(=O)N2CCN(c3ccccc3)CC2)ccc1Cl` the Potency was “inactive”. With `CC[C@H](C)CCCCC(=O)N[C@@H](CCN)C(=O)N[C@H](C(=O)N[C@@H](CCN)C(=O)N[C@H]1CCNC(=O)[C@@H]([C@H](C)O)NC(=O)[C@H](CCN)NC(=O)[C@H](CCN)NC(=O)[C@H](CC(C)C)NC(=O)[C@@H](CC(C)C)NC(=O)[C@H](CCN)NC1=O)[C@@H](C)O` (X4-[Dab]T[Dab][Dab][Dab][dL]L[Dab][Dab][dT]; lactam 4-C) the Potency was “inactive”. In the case of `O=C(OCC(=O)c1cccs1)c1ccc([N+](=O)[O-])o1`, the Potency is reported as “inactive”. For `S=C(Nc1ccc(Br)cc1)NC1CCN(Cc2ccccc2)CC1`, the Potency was 16.4 µM (active). For `Cc1cccc(C(=O)Nc2ccc(C(=O)N/N=C/c3cccc(C)n3)cc2)c1`, the Potency was “inactive”. In the case of `O=C1C=C(c2cccc(Br)c2)C[C@@H](c2ccc(F)cc2)C1`, the Potency is reported as “inactive”. For `CC1(C(=O)O)CCC(C(=O)Nc2ccc(Cl)c(Cl)c2)C1(C)C` (centres undefined), the Potency was “inactive”. With `CCCCc1nn2c(=O)cc(COC(=O)c3ccccc3NC(=O)C(C)(C)C)nc2s1` the Potency was “inactive”. With `C[C@]12C=CC(=O)C=C1CC[C@@H]1[C@@H]2C(=O)C[C@@]2(C)[C@H]1CC[C@]2(O)C(=O)CO` the Potency was “inactive”. For `Cc1cc2cc3c(N)[nH]nc3nc2cc1C`, the Potency was “inactive”. With `N/C(=N\OC(=O)CC1CCCCC1)c1ccccc1` the Potency was “inactive”. For `CCOC(=O)COc1ccc([N+](=O)[O-])cc1`, the Potency was “inactive”. For `Cc1cc(C)cc(Oc2nc3c(C)cccn3c(=O)c2/C=C(\C#N)C(=O)NC2CCS(=O)(=O)C2)c1` (centres undefined), the Potency was 16.4 µM (active). With `CC(c1ccco1)N(C(=O)c1ccc(S(=O)(=O)N2CCCCC2)cc1)c1ccccn1` (centres undefined) the Potency was “inactive”. In the case of `COc1ccc(CNC(=O)[C@H](Cc2c[nH]c3ccccc23)NC(C)=O)cc1OC`, the Potency is reported as “inactive”. With `COc1ccc2[nH]c3ccc(OC)cc3c2c1` the Potency was “inactive”. With `CC(=O)Cc1nsc(NC(=O)c2ccc(Cl)cc2Cl)n1` the Potency was “inactive”. For `CC(C)c1ccc(NC(=O)c2ccc3c(O)c(S(=O)(=O)c4ccccc4)c(=O)[nH]c3c2)cc1`, the Potency was “inactive”. For `O=C(NC(Cc1ccc(O)cc1)C(=O)O)/C(=C/c1ccccc1)NC(=O)c1ccccc1` (centres undefined), the Potency was “inactive”. For `Cc1ccc(S(=O)(=O)NCC(=O)N2CCOCCOCCOCCOCC2)cc1`, the Potency was “inactive”. With `CN(Cc1ccccc1)C(=O)COC(=O)/C=C/c1ccc2c(c1)OCO2` the Potency was “inactive”. With `CCOC(=O)COc1ccc(Cl)cc1C1NC(=O)NC(C)=C1C(C)=O` (centres undefined) the Potency was “inactive”. For `O=C(c1ccc(F)cc1)N1CCCC(C(=O)N2CCCCC2)C1` (centres undefined), the Potency was “inactive”. With `Cc1ccc(NC(=O)CSc2nc(=O)n(CCN(C)C)c3c2CCCC3)c(C)c1` the Potency was “inactive”. With `Cc1ccc2c(=O)c(C(=O)c3cccc(Cl)c3)cn(CC(=O)NCc3ccccc3)c2n1` the Potency was “inactive”. In the case of `CC(=O)Nc1ccc(S(=O)(=O)NC2(C(F)(F)F)C(=O)NC(C)=C2C#N)cc1` (centres undefined), the Potency is reported as “inactive”. For `O=C1CCC(=O)N(c2ccccc2)N1`, the Potency was “inactive”. For `O=C(Nc1nc2ccc([N+](=O)[O-])cc2s1)c1ccc(S(=O)(=O)N2CCCc3ccccc32)cc1`, the Potency was 4.61 µM (active). For `CCOC(=O)c1c(C)c(C(=O)NCCc2ccc(S(N)(=O)=O)cc2)c(C)n1CC`, the Potency was “inactive”. With `NC(=O)CCN1CCN(S(=O)(=O)/C=C/c2ccccc2)CC1` the Potency was “inactive”. For `CC1(C(=O)NS(=O)(=O)c2ccc(C#N)cc2)CCN1C(=O)c1ccc(C2CCCCC2)cc1` (centres undefined), the Potency was “inactive”. With `CCCCn1c(=N)c(S(=O)(=O)c2ccccc2)cc2c(=O)n3cccc(C)c3nc21` the Potency was “inactive”. With `COc1cccc(CN(C)C(=O)CC[C@H]2O[C@@H](n3cnc4c(NC(=O)c5ccccc5)ncnc43)[C@H](O)[C@@H]2O)c1` the Potency was “inactive”. With `COc1ccc(CCN2C(=O)C(C)=C(C)C2=O)cc1OC` the Potency was “inactive”. With `CN(C(=O)COC(=O)c1nc(Cl)ccc1Cl)C1CCS(=O)(=O)C1` (centres undefined) the Potency was “inactive”. For `Cc1nn(-c2ccccc2)c2c1C(c1ccc(F)cc1)C(C#N)=C(N)O2` (centres undefined), the Potency was “inactive”. With `Clc1ccc(C[n+]2cc(-c3ccccc3)n3c2CCC3)cc1` the Potency was 2.91 µM (active). For `CCOC(=O)c1ccc(-c2ccc(/C=C(\C#N)C(=O)Nc3ccc(OCC)cc3)o2)cc1`, the Potency was “inactive”. For `Cc1nn(C)c(C)c1S(=O)(=O)N1CCC(CO)(Cc2ccc(Cl)cc2)CC1`, the Potency was “inactive”. For `CC1=C(C(N)=O)C(c2ccc(Br)cc2)n2ncnc2N1` (centres undefined), the Potency was “inactive”. In the case of `O=C(/C(=C/c1cccc(Cl)c1)c1nc2ccccc2[nH]1)c1ccccc1`, the Potency is reported as 16.4 µM (active). With `O=C(NCCCN1CCN(C2CCCCC2)CC1)Nc1ccccc1C(F)(F)F` the Potency was “inactive”. With `Cc1cc(NC(=O)CSCc2nc(-c3cccc(Cl)c3)oc2C)no1` the Potency was “inactive”. In the case of `COc1cccc(CNC(=O)C2CCC(CNS(=O)(=O)c3cccs3)CC2)c1` (centres undefined), the Potency is reported as “inactive”. In the case of `CCOc1ccc(N(Cc2ccccc2)C(=O)c2nc(SCC)ncc2Cl)cc1`, the Potency is reported as 29.1 µM (active). For `Cc1cccc(Cn2c(=O)n(CCC(=O)NCCc3ccc(Cl)cc3)c(=O)c3sccc32)c1`, the Potency was “inactive”. For `Cc1cccc(-n2c(C)cc(/C=N/NC(N)=S)c2C)c1`, the Potency was 10.3 µM (active). In the case of `COc1ccc(CCNC(=O)COC(=O)c2cnc(Cl)c(Cl)c2)cc1`, the Potency is reported as “inactive”. For `CCN(CC(=O)NCc1ccc(Cl)cc1)C(=O)c1c(C)noc1C`, the Potency was “inactive”. In the case of `COCCNC(=O)c1onc(CSc2cccc(C)c2)c1C(=O)O`, the Potency is reported as “inactive”. In the case of `Nc1nc(O)c(CC(=O)O)s1`, the Potency is reported as “inactive”. With `CC(=O)c1cccc(NC(=O)N2CCCC2C(=O)NCCc2ccccc2)c1` (centres undefined) the Potency was “inactive”. In the case of `COc1cc(C(O)c2nc(-c3cccc(C(=O)O)c3)cs2)ccc1F` (centres undefined), the Potency is reported as “inactive”. For `COc1ccc(S(=O)(=O)NCCSc2nnnn2-c2ccccc2)cc1`, the Potency was “inactive”. In the case of `CC(C)(C)c1ccc(S(=O)(=O)NC(=O)C2(C)CCN2C(=O)CC2CC2)cc1` (centres undefined), the Potency is reported as “inactive”. In the case of `COCCN1C(=O)C(=O)/C(=C(/O)c2ccc(S(=O)(=O)N3CCOCC3)cc2)C1c1ccc(O)c(OC)c1` (centres undefined), the Potency is reported as “inactive”. In the case of `C=CCOC(=O)C1=C[C@@H](c2ccccc2)C[C@@H](OCc2ccc(CO)cc2)O1`, the Potency is reported as “inactive”. For `Cc1nc(-c2ccc(F)cc2)c(CC(=O)N(C)CC(=O)Nc2c(C)cccc2C)s1`, the Potency was “inactive”. In the case of `COc1cc(OC)c(NC(=O)C2CCCN2C(=O)OCc2ccccc2)cc1Cl` (centres undefined), the Potency is reported as “inactive”. With `O=C(NC(=S)NC1CCSC1=O)c1ccccc1F` (centres undefined) the Potency was “inactive”. With `CS(=O)(=O)c1ccccc1C(=O)Nc1ccc2sccc2c1` the Potency was “inactive”. For `COC(=O)Cn1nc(-c2ccccc2)c2cc(Cl)ccc21`, the Potency was “inactive”. In the case of `Cc1ccc2nc(N3C(=O)C(O)=C(C(=O)c4ccco4)C3c3cccc(O)c3)sc2c1` (centres undefined), the Potency is reported as “inactive”. With `CCCCNC(=O)CSc1nccn1Cc1ccccc1` the Potency was “inactive”. In the case of `O=C(NCCC1CCCCN1S(=O)(=O)c1ccc(F)cc1)C(=O)NC1CC1` (centres undefined), the Potency is reported as “inactive”. With `COc1ccc(CC2c3cc(OC)c(OC)cc3CC[N+]2(C)CCC(=O)OCCCCCOC(=O)CC[N+]2(C)CCc3cc(OC)c(OC)cc3C2Cc2ccc(OC)c(OC)c2)cc1OC` (centres undefined) the Potency was 16.4 µM (active). In the case of `CCN(CC)CCCNC(=O)c1cn(C)c2ccc(S(=O)(=O)N(C)C3CCCCC3)cc2c1=O`, the Potency is reported as “inactive”. For `CCCc1ccc(-c2c(C)sc(NC(=O)c3ccnn3C)c2C#N)cc1`, the Potency was 23.1 µM (active). For `O=C(COc1ccc2c(c1)CCC2)N1CCN(c2ccc(F)cc2)CC1`, the Potency was “inactive”. With `O=C(CN1CCSCC1)N/N=C/c1ccc(F)cc1F` the Potency was “inactive”. With `COc1cc(C(=O)Nc2ccc(OCc3cc(=O)n4cc(C)sc4n3)cc2)cc(OC)c1OC` the Potency was “inactive”. In the case of `CCc1cc2c(N3CCN(c4nnc(CC)s4)CC3)ncnc2s1`, the Potency is reported as 10.3 µM (active). In the case of `O=C(Nc1ccccc1C(=O)N1CCCCCC1)c1ccccc1Cl`, the Potency is reported as “inactive”. For `Cc1ccccc1-c1nc(CS(=O)(=O)CC(=O)NC(C)c2ccccc2)c(C)o1` (centres undefined), the Potency was 16.4 µM (active). For `Cc1ccc(C(=O)NCC(c2cccs2)N(C)C)cc1S(=O)(=O)N1CCOCC1` (centres undefined), the Potency was “inactive”. In the case of `CN(C)S(=O)(=O)c1ccc(N2CCCC2)c(C(=O)NCc2ccccc2)c1`, the Potency is reported as “inactive”. For `COc1ccc(C2CC(c3cccs3)=NN2C(=O)CSc2nnc(N)s2)cc1OC` (centres undefined), the Potency was “inactive”. For `O=C(OCN1C(=O)c2ccccc2C1=O)/C(=C\c1ccco1)NC(=O)c1ccccc1`, the Potency was “inactive”. For `CN(C(=N)N)c1ccc(/C=C2\C=Cc3ccccc32)cc1`, the Potency was 5.01 µM (active). In the case of `CC1(C(=O)NCc2ccccc2)CSCC(=O)N1CCCN1CCOCC1` (centres undefined), the Potency is reported as “inactive”. In the case of `O=C(O)CCc1cccnc1`, the Potency is reported as “inactive”.
